For 18 molecules, Potency results are on record in PubChem BioAssay (NCATS).

Molecules are shown by their SMILES. “And” between values parts separate entries of the source, which are not always exact repeats. Equal values may be shown once. Records with an inconclusive call do not appear. More than one record can exist for a structure, and the calls need not agree. The source made the active and inactive calls. The call rests on the fitted dose curve; in most records, active means well fitted curve in the direction sought with a large enough effect; inconclusive means small, poorly fitted or top-dose-only effect, or another doubt; inactive means no such curve, though single readings can be large; an effect the other way counts as inactive or inconclusive.

Experiment [1] has as its target Phospholipid hydroperoxide glutathione peroxidase GPX4 (Homo sapiens) (UniProt P36969). Put plainly: Primary qHTS Assay for Inhibitors of Recombinant Selenoprotein Glutathione Peroxidase 4 (GPX4) (AID 1845192). Further: nearly all actives have a fitted effect of over 65% in size. Further: potency means the concentration at half of the fitted maximal effect. The procedure, abridged: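 GR-coupled readout: 100 nM GR, 1 mM GSH, 0.5 mM NADPH; NADPH fluorescence (ex 340/em 450 nm) read at t=0 and after 15 min RT. GPX4 200 nM, preincubated 30 min with compound; substrate 0.5 mM CHP.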
For orientation: qHTS replaces the single test concentration by a dilution series.

Experiment [2] can be described thus: Quantitative High-Throughput drug screen in 47 multiple myeloma cell lines against the NCATS MIPE library collection: FR4_PLB cell viability assay (AID 1918924; further: nearly all actives have a fitted effect of over 35% in size; further: potency means the concentration at half of the fitted maximal effect). A digest of the protocol: (§1)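 CellTiter-Glo luminescence (ATP) after 48 h compound exposure, 37C/5% CO2; 500 cells/well; MIPE 4.0 approved/investigational drugs pinned in; DMSO = 100%, media only = 0% viability.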

Experiment [3] is described as follows: Quantitative High-Throughput drug screen in 47 multiple myeloma cell lines against the NCATS MIPE library collection: EJM_DSMZ cell viability assay (AID 1918926; further: nearly all actives have a fitted effect of over 30% in size). The procedure, abridged:
(§2)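 Steps: seed 500 cells per well; pin-transfer MIPE 4.0 library; incubate 48 h at 37C, 5% CO2, humidified; add CellTiter-Glo, 5 min room temperature; read luminescence.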

The nature of experiment [4]: Quantitative High-Throughput drug screen in 47 multiple myeloma cell lines against the NCATS MIPE library collection: AMO1_DSMZ cell viability assay (AID 1918927; further: nearly all actives have a fitted effect of over 30% in size; further: potency means the concentration at half of the fitted maximal effect). A digest of the protocol:
as §2

A short description of experiment [5]: Quantitative High-Throughput drug screen in 47 multiple myeloma cell lines against the NCATS MIPE library collection: ARP1_JJKsccF8 cell viability assay (AID 1918928; further: nearly all actives have a fitted effect of over 40% in size; further: potency means the concentration at half of the fitted maximal effect). A digest of the protocol:
(§3)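 Here, 48 h treatment with MIPE 4.0 agents at 37 °C preceded an ATP luminescence read. Plating density was 500 cells per well.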

Experiment [6] can be described thus: Quantitative High-Throughput drug screen in 47 multiple myeloma cell lines against the NCATS MIPE library collection: ARD_JJKsccE7 cell viability assay (AID 1918929; further: potency means the concentration at half of the fitted maximal effect). The procedure, abridged: as §2
The nature of experiment [7]: Quantitative High-Throughput drug screen in 47 multiple myeloma cell lines against the NCATS MIPE library collection: Karpas620_DSMZ cell viability assay (AID 1918959). Further: nearly all actives have a fitted effect of over 30% in size. Further: potency means the concentration at half of the fitted maximal effect. The procedure, abridged: as §1
Experiment [8] is described as follows: Quantitative High-Throughput drug screen in 47 multiple myeloma cell lines against the NCATS MIPE library collection: Karpas417_ECACC cell viability assay (AID 1918961). Further: potency means the concentration at half of the fitted maximal effect. To be noted: Karpas417 myeloma viability, CellTiter-Glo ATP luminescence, 48 h; viability (% of DMSO): at 45.8 µM (top of the series). The procedure, abridged:
(§4)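 Myeloma cells (500 per well) were exposed to MIPE 4.0 compounds by pin transfer and incubated 48 hours at 37C, 5% CO2. Viability was read as ATP by CellTiter-Glo luminescence, normalised to DMSO (100%) and media-only (0%) wells.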
A general note: ATP-based viability assays read luminescence as a measure of living cells.

A short description of experiment [9]: Quantitative High-Throughput drug screen in 47 multiple myeloma cell lines against the NCATS MIPE library collection: JIM3_ECACC cell viability assay (AID 1918963; further: nearly all actives have a fitted effect of over 35% in size; further: potency means the concentration at half of the fitted maximal effect). A digest of the protocol:
as §1

Experiment [10] is described as follows: Quantitative High-Throughput drug screen in 47 multiple myeloma cell lines against the NCATS MIPE library collection: JIM1_ECACC cell viability assay (AID 1918964; further: potency means the concentration at half of the fitted maximal effect). The procedure, abridged: as §2
Experiment [11] is described as follows: Quantitative High-Throughput drug screen in 47 multiple myeloma cell lines against the NCATS MIPE library collection: H1112_PLB cell viability assay (AID 1918967; further: nearly all actives have a fitted effect of over 30% in size; further: potency means the concentration at half of the fitted maximal effect). A digest of the protocol:
as §2

Experiment [12] can be described thus: Quantitative High-Throughput drug screen in 47 multiple myeloma cell lines against the NCATS MIPE library collection: Delta47_JCRB cell viability assay (AID 1918925; further: nearly all actives have a fitted effect of over 45% in size; further: potency means the concentration at half of the fitted maximal effect). The procedure, abridged:
as §2

A short description of experiment [13]: Quantitative High-Throughput drug screen in 47 multiple myeloma cell lines against the NCATS MIPE library collection: KHM11_PLB cell viability assay (AID 1918962). Further: nearly all actives have a fitted effect of over 35% in size. Further: potency means the concentration at half of the fitted maximal effect. The procedure, abridged:
as §1

The nature of experiment [14]: Quantitative High-Throughput drug screen in 47 multiple myeloma cell lines against the NCATS MIPE library collection: INA6_PLB cell viability assay (AID 1918965; further: nearly all actives have a fitted effect of over 55% in size; further: potency means the concentration at half of the fitted maximal effect). A digest of the protocol: as §4
Experiment [15] can be described thus: Quantitative High-Throughput drug screen in 47 multiple myeloma cell lines against the NCATS MIPE library collection: JJN3_DSMZ cell viability assay (AID 1918966; further: nearly all actives have a fitted effect of over 50% in size; further: potency means the concentration at half of the fitted maximal effect). A digest of the protocol: as §2
Experiment [16] is described as follows: Quantitative High-Throughput drug screen in 47 multiple myeloma cell lines against the NCATS MIPE library collection: KMM1_JCRB cell viability assay (AID 1918960). Further: nearly all actives have a fitted effect of over 30% in size. Further: potency means the concentration at half of the fitted maximal effect. A digest of the protocol:
as §3

Sequence of Phospholipid hydroperoxide glutathione peroxidase GPX4 (Homo sapiens) (P36969 whole entry, looked up): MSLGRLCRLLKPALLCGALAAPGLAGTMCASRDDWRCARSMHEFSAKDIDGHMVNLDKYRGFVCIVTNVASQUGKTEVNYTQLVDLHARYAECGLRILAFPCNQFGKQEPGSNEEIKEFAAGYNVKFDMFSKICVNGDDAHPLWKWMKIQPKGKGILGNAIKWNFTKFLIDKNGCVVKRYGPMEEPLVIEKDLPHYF

Take `COc1ccc(C2CNC(=O)C2)cc1OC1CCCC1` (centres undefined): the Potency entry in experiment [1], in [2], in experiment [3], in [4], in experiment [5] and in experiment [6] was “inactive” in each case. The Potency result in experiment [7], in experiment [8], in experiment [9], in [10] and in experiment [11] was “inactive” each time.

For the molecule `CC(C)(Oc1ccc(C2CC2(Cl)Cl)cc1)C(=O)O` (centres undefined), the Potency entry in experiment [1], in experiment [2], in [3], in experiment [4], in experiment [6] and in experiment [7] was “inactive” throughout. The Potency result in [9] and in experiment [11] was “inactive” in each case.

On to `Cc1ccc(C(=O)Nc2ccc(S(=O)(=O)O)c3cc(S(=O)(=O)O)cc(S(=O)(=O)O)c23)cc1NC(=O)c1cccc(NC(=O)Nc2cccc(C(=O)Nc3cc(C(=O)Nc4ccc(S(=O)(=O)O)c5cc(S(=O)(=O)O)cc(S(=O)(=O)O)c45)ccc3C)c2)c1`, for which the Potency entry in experiment [1] was “inactive and 7 µM (active)”; in experiment [9] it was 16.6 µM (active); in experiment [14], 4.69 µM (active). Further, the Potency result in experiment [2], in [12], in [3], in [5], in [6] and in experiment [7] was “inactive” throughout. Moreover, the Potency result in experiment [13], in [10] and in [15] was “inactive” in each case.

Regarding `C[C@H]1c2cccc(O)c2C(O)=C2C(=O)[C@]3(O)C(O)=C(C(N)=O)C(=O)[C@@H](N(C)C)[C@@H]3[C@@H](O)[C@@H]21`, the Potency result in experiment [1] and in experiment [4] was “inactive” each time. Besides, the results for the Potency in [2], in [12] and in experiment [14] were 26.4 µM (active), 23.5 µM (active) and 37.2 µM (active), respectively.

As to `Cn1ccc2cc3c(cc21)CCN3C(=O)Nc1cccnc1`, the Potency entry in [1], in experiment [2], in experiment [3], in experiment [5] and in experiment [7] was “inactive” in each case. For the same molecule, the Potency in experiment [4] was 23.5 µM (active); in [14], 14.8 µM (active); in experiment [11] it was 20.9 µM (active).

In the case of `CCCCc1oc2ccccc2c1C(=O)c1cc(I)c(OCCN(CC)CC)c(I)c1`, the Potency entry in experiment [1] was “inactive”. Besides, the Potency was 26.4 µM (active) in [2]; 13.2 µM (active) in experiment [12]; 8.33 µM (active) in experiment [4]; 18.7 µM (active) in [6]; 6.62 µM (active) in experiment [16]; 13.2 µM (active) in experiment [8]. Moreover, the Potency in [10] was 18.7 µM (active); in experiment [14], 16.6 µM (active); in [15], 18.7 µM (active).

As for `C[C@](N)(Cc1ccc(O)c(O)c1)C(=O)O`, the Potency entry in [1] is “inactive and 14.3 µM (active)”; in experiment [15] it was 18.7 µM (active). Further, the Potency entry in experiment [2] and in experiment [6] was “inactive” each time.

In the case of `CCOC(=O)C(C)(C)Oc1ccc(Cl)cc1`, the Potency entry in experiment [1], in experiment [2], in experiment [12], in experiment [3], in experiment [5] and in experiment [7] was “inactive” throughout. Moreover, the Potency result in experiment [16], in experiment [13], in [9], in experiment [14] and in experiment [15] was “inactive” each time.

Regarding `CC1COc2c(N3CCN(C)CC3)c(F)cc3c(=O)c(C(=O)O)cn1c23` (centres undefined), the Potency result in [1], in experiment [2], in experiment [12], in experiment [3], in experiment [5] and in experiment [6] was “inactive” each time. In addition, the Potency result in experiment [7], in experiment [13], in experiment [9], in [10], in [15] and in experiment [11] was “inactive” throughout.

For `COc1nc(C)nc(Cl)c1NC1=NCCN1`, the Potency entry in [1], in experiment [2], in experiment [4], in experiment [5], in [6] and in experiment [7] was “inactive” in each case. Moreover, the Potency entry in [13], in [9] and in [10] was “inactive” in each case. For the same molecule, the Potency is 11.8 µM (active) in experiment [12] and 7.43 µM (active) in experiment [11].

Regarding `COc1ccc2c(c1)c(CC(=O)O)c(C)n2C(=O)c1ccc(Cl)cc1`, the Potency entry in [1], in [2], in experiment [5], in experiment [16] and in [9] was “inactive” in each case. For the same molecule, the Potency in experiment [12] and in experiment [14] was 16.6 µM (active) each time.

In the case of `O=C(CCCN1CCC(O)(c2ccc(Cl)cc2)CC1)c1ccc(F)cc1`, the Potency entry in [1], in [2], in experiment [3] and in experiment [11] was “inactive” in each case. Moreover, the Potency in experiment [4] was 20.9 µM (active); in experiment [5] it was 23.5 µM (active); in experiment [6] it was 16.6 µM (active); in experiment [7], 20.9 µM (active); in experiment [14], 18.7 µM (active).

Consider `OCCN1CCN(CCCN2c3ccccc3Sc3ccc(C(F)(F)F)cc32)CC1`, for which, in experiment [1], the Potency result was “inactive”. Also, the Potency in [2] was 23.5 µM (active); in [12] it was 18.7 µM (active); in experiment [4], 18.7 µM (active); in experiment [5], 18.7 µM (active); in experiment [7], 18.7 µM (active); in experiment [16] it was 20.9 µM (active). The Potency was 26.4 µM (active) in [9], 16.6 µM (active) in experiment [10], 16.6 µM (active) in experiment [14] and 23.5 µM (active) in experiment [11].

Take `CN(C)C(=O)C(CCN1CCC(O)(c2ccc(Cl)cc2)CC1)(c1ccccc1)c1ccccc1`: the Potency entry in experiment [1], in [4] and in [6] was “inactive” in each case. The Potency in [2] was 20.9 µM (active); in experiment [12], 20.9 µM (active); in [13], 18.7 µM (active); in [9], 20.9 µM (active); in experiment [14], 18.7 µM (active); in experiment [15], 18.7 µM (active).

Take `C[C@@H]1CC(=O)NN=C1c1ccc(NN=C(C#N)C#N)cc1`: the Potency entry in experiment [1], in experiment [4], in experiment [6], in [7], in experiment [16] and in experiment [10] was “inactive” in each case. Also, the Potency in experiment [2] is 23.5 µM (active); in [12], 18.7 µM (active); in [5], 23.5 µM (active); in [9], 20.9 µM (active); in [14], 18.7 µM (active); in experiment [15], 20.9 µM (active). For the same molecule, in experiment [11], the Potency was 20.9 µM (active).

`CN(Cc1cnc2nc(N)nc(N)c2n1)c1ccc(C(=O)N[C@@H](CCC(=O)O)C(=O)O)cc1`: the Potency entry in experiment [1] and in experiment [7] was “inactive” in each case. In addition, the Potency in experiment [2] is 37.2 µM (active); in experiment [4], 0.0166 µM (active); in [5] it was 0.0332 µM (active); in experiment [10] it was 0.0264 µM (active); in experiment [14], 0.0372 µM (active); in [15] it was 0.0469 µM (active). Further, the Potency in [11] was 0.0662 µM (active).

With `COC(=O)Nc1nc2ccc(C(=O)c3cccs3)cc2[nH]1`, in experiment [1], the Potency entry is “inactive”. Besides, the Potency in experiment [4] was 0.001 µM (active); in [5], 0.0042 µM (active); in experiment [6], 0.001 µM (active); in experiment [16] it was 0.001 µM (active); in experiment [9] it was 0.001 µM (active); in experiment [10] it was 0.001 µM (active). The Potency in experiment [14] is 0.001 µM (active); in experiment [11], 0.0132 µM (active).

Turning to `COc1cc2nc(N(C)CCCNC(=O)C3CCCO3)nc(N)c2cc1OC` (centres undefined), the Potency result in experiment [3], in experiment [16], in experiment [13], in experiment [9] and in [11] was “inactive” each time.
